Screening results as filed in PubChem BioAssay.
NPYLR7 agonist – mosquito NPYLR7 agonism; 0.15% of 270,000 active; activation, % at 10 µM; HEK293T NPYLR7/Galpha15, GCaMP6s calcium fluorescence; in the data active = activation above about 40%;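 also: 0% = vehicle and 100% = reference agonist at the receptor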
hcGAS lum – inhibitors of human cGAS | inhibition, % at 12.5 µM | AID 1259398 | 0.081% of 290,000 active | Q8N884 | recombinant h-cGAS, ATP depletion, Kinase-Glo luminescence;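 also: 0% = vehicle reaction and 100% = reaction without DNA for no activity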
Target sequence (Q8N884 whole entry, looked up): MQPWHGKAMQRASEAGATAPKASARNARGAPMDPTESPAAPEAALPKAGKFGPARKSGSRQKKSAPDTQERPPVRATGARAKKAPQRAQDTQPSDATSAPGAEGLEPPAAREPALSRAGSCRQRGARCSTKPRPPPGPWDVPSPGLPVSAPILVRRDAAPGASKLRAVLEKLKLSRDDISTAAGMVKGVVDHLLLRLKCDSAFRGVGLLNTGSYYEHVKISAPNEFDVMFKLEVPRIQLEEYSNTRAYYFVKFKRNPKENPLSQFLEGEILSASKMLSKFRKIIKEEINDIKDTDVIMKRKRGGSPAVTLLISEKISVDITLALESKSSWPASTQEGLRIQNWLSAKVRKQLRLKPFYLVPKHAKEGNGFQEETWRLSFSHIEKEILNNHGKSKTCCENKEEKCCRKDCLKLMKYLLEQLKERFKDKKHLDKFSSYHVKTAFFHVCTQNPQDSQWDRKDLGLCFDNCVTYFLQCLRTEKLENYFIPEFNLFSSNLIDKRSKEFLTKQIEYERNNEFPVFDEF
mcGAS inh – blocks mouse cGAS activity. recombinant cGAS, Kinase-Glo ATP depletion luminescence. AID 1259399. Q8C6L5. 0.15% of 160,000 active. inhibition, % at 12.5 µM;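 also: 0% = negative control wells and 100% = reference inhibitor with no enzyme activity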
* hit, by the source's call; · = no result given; ! = not confirmed by another sample. Only some compounds are listed: those with a hit (about 0.28% of all), similar ones and a draw of the others. Rule as the data show it, unless noted: active = inhibition above about 40%; inactive = the rest.

SMILES	NPYLR7 agonist	hcGAS lum	mcGAS inh
O=c1oc2cc(Oc3ncnc4c3oc3ccccc34)ccc2c2c1CCC2	-1.1	-12.4	-8.1
COc1cc(/C=C(\C#N)C(=O)c2ccc(O)c(O)c2)cc(I)c1O	191.0*	12.6	27.9
CCOc1ccc(CN2CCCn3cccc3C2c2ccc([N+](=O)[O-])cc2)cc1 (stereo unspecified)	18.5	-3.6	-4.6
COc1cccc2c1C(=O)c1c(O)c3c(c(O)c1C2=O)C[C@@](O)(C(=O)CO)C[C@@H]3OC1C[C@H](N)[C@H](O)[C@H](C)O1 (stereo partly specified)	·	57.1*	·
CCC(C)Nc1nnc(SC2CCCCNC2=O)s1 (stereo unspecified)	-4.7	-4.0	·
N#CC(=Cc1ccc(Cl)cc1Cl)C(N)=S	7.1	-5.7	66.8*
Cc1ccnc(SCc2cc(=O)c(OC(=O)COc3ccccc3C)co2)n1	-7.4	-1.5	-6.3
COc1ccc(S(=O)(=O)Oc2ccccc2CN(C(=O)Nc2ccccc2OC)C2CC2)cc1	1.6	-4.8	-8.8
CCC(C)NC(=O)CN(C)C(=O)c1csc(Nc2cccc(C(F)(F)F)c2)n1 (stereo unspecified)	·	-8.6	-5.6
O=S(=O)(Nc1nc2n(n1)C(c1ccccc1)CC(c1ccccc1)=N2)c1ccccc1 (stereo unspecified)	24.8	-9.2	-2.6
N#CC(C#N)=C1C=C2C=C(N3CCc4ccccc4C3)CCC2CC1 (stereo unspecified)	87.1*	-3.6	·
Cc1cc2nc3c(=O)[nH]c(=O)nc-3n(C)c2cc1C=O	-1.1	-5.2	·
NC(=O)c1csc(-c2ccccc2CN2CCOCC2)n1	2.3	-0.3	-8.8
Cc1cc(C=C2Sc3ccccc3N2C)cc(C)[n+]1Cc1ccncc1	51.0*	0.8	-2.1
CC(=O)OC(C)(C)C(=O)N1CCN(c2nccc(-c3ccc(Oc4ccccc4)cc3)n2)CC1	24.8	-4.7	-4.5
Cc1cc2c(C(C)C)c(O)c(O)c(C=O)c2c(O)c1-c1c(C)cc2c(C(C)C)c(O)c(O)c(C=O)c2c1O	-3.0	-7.1	48.0*!
COc1cc(C=C(C#N)S(=O)(=O)c2ccc(F)cc2)cc(Br)c1O	182.8*	-1.1	·
O=C(NCc1cc2ccccc2s1)C1CCC(=O)N(CCc2cccc(F)c2)C1 (stereo unspecified)	6.8	-9.8	·
COCCCNCc1c(-c2ccccc2)noc1N1CCc2ccccc2C1	15.2	-3.3	·
OC[C@@H](O)C(O[C@@H]1O[C@H](CO)[C@H](O)[C@H](O)[C@H]1O)[C@H](O)[C@@H](O)CO (stereo partly specified)	·	-3.7	·
COc1cccc(N2C(=O)NC(=O)/C(=C/c3cn(C(C)=O)c4ccccc34)C2=O)c1	-2.3	2.9	2.9
CCOc1ccc(CC(=O)Oc2coc(CSc3nc(C)cc(C)n3)cc2=O)cc1	-16.5	-0.3	63.4*
O=C(NC1CC2CCC(C1)N2Cc1ccoc1)c1cc(C(F)(F)F)cc(C(F)(F)F)c1 (stereo unspecified)	7.2	-5.4	-6.0
CCOC(=O)CNC(=O)N1CCCC(Nc2ccc(C(C)C)cc2)C1 (stereo unspecified)	0.0	-7.4	-11.0
O=S(=O)(c1ccccc1)c1ccccc1Nc1ccccc1	-0.3	77.9*	·
SMILES	NPYLR7 agonist	hcGAS lum	mcGAS inh
CCc1cccc(C(=O)N2CCCN(C3CCOCC3)CC2)c1O	8.3	-6.2	-4.8
O=C(Nc1cccc(F)c1)Nc1ccnn1C1CCN(C(=O)CC2=CCCCC2)CC1	·	-7.0	-9.3
COCCOc1ccc(NC(=O)N(C)C(C)C2(C)CC2)cn1 (stereo unspecified)	134.0*	-6.7	-15.4
Cc1cc2c(c(-c3cccs3)c1)OC(CN)C2 (stereo unspecified)	0.5	-9.4	·
O=C(NCc1ccco1)c1ccc(CSc2nnc(-c3ccncc3)n2Cc2ccccc2)cc1	-0.7	3.5	2.3
N=C1C(c2nc3ccccc3s2)C(=O)CN1N1C(=O)c2ccccc2C1=O (stereo unspecified)	3.2	10.5	43.4*
CC(C)(NC(=O)c1cccs1)C(=O)NC1CCN(Cc2ccccc2)C1 (stereo unspecified)	13.4	-1.3	·
CCN(Cc1csc(COc2cccc(C)c2C)n1)C(=O)c1ccccc1F	24.7	-2.6	88.2*
C=CCN1C(=O)C(Cc2ccc(OC)cc2)S/C1=N\N=C/c1ccco1 (stereo unspecified)	2.1	-5.0	-6.2
CC(C)(C)C1CCc2sc(C(=O)N3CCNC(=O)C3)cc2C1 (stereo unspecified)	6.2	-10.6	93.3*
COc1ccc(NC(=O)CCC2CCCN(C(=O)c3csc4c3CCCC4)C2)c(C)c1 (stereo unspecified)	7.0	2.5	-4.6
Cc1ccnc(SCc2cc(=O)c(OC(=O)Cc3cccc4ccccc34)co2)n1	13.8	5.6	59.9*
O=C(Cc1csc(-c2ccc(Cl)cc2)n1)NCC1CCCO1 (stereo unspecified)	-0.7	-4.7	·
N#CC(C(=O)C(F)(F)F)c1nc2ccccc2s1 (stereo unspecified)	1.3	43.8*	·
O=C(c1cccs1)N1CCc2ccccc2C1c1ccccc1Cl (stereo unspecified)	-3.5	-4.3	0.9
CCc1ccccc1OCCN1CCCC2(C1)CN(C)C(=O)O2 (stereo unspecified)	9.8	-5.8	-13.4
C[C@@H]1CN(c2ncnc3c2CCC3)C[C@@]1(O)C1CCC1	·	-4.8	-2.9
CSCCC(C(=O)O)N1C(=O)/C(=C/c2ccc(C)cc2)SC1=S (stereo unspecified)	-5.5	-0.8	29.4
O=C1/C(=C/c2ccc3c(c2)OCO3)Oc2c1ccc1c2CN(CC2CCCO2)CO1 (stereo unspecified)	83.3*	-6.0	-6.9
CC1C(=O)N(c2ccc(F)cc2F)CCN1C(=O)c1cccc(Br)c1 (stereo unspecified)	-1.8	-2.7	-5.2
COc1ccc(OC)c(NC(=S)NC(C)C(c2cccs2)N2CCOCC2)c1 (stereo unspecified)	16.2	-0.9	-3.0
COc1ccc(C=C(C#N)c2nc(-c3ccc(F)cc3)cs2)cc1O	14.4	-5.5	-4.0
CCC(C(=O)N1CCN(CC(OCc2ccc(C(=O)OC)cc2)c2ccc(Cl)cc2)CC1)c1ccccc1 (stereo unspecified)	·	-6.7	87.9*
CC(=O)c1cccc(NS(=O)(=O)c2cc(C(=O)Nc3ccccc3C)ccc2C)c1	19.2	-3.2	-3.6
COCCN=Cc1cc(I)cc(I)c1O	50.9*	76.6*	·
SMILES	NPYLR7 agonist	hcGAS lum	mcGAS inh
Cn1c(-c2ccncc2)nn(CN2CCN(c3ccccc3)CC2)c1=S	8.1	-4.3	·
CCOc1cc(C=C2SC(=S)N(c3ccc(OC)cc3)C2=O)ccc1O	-4.4	-6.9	-6.0
S=c1[nH]nc(-c2cccs2)o1	-1.6	1.8	·
COc1ccc(CNC(=O)CSc2nc3c(-c4ccccc4)c[nH]c3c(=O)n2C)cc1	0.6	-6.7	-8.2
COc1ccccc1CC(=O)Nc1sc2c(c1C(N)=O)CCC2	11.6	-11.8	-8.1
COCCN(Cc1ccc(OC)c(OS(=O)(=O)c2ccc(OC)cc2)c1)C(=O)NC(C)(C)C	20.6	-5.1	-4.6
CC(C)(C)NN=Cc1cc(Br)c(O)c(Br)c1	4.2	7.0	75.4*
O=C(O)Cc1cc(I)c(Oc2ccc(O)c(I)c2)c(I)c1	-0.2	-1.8	36.1
COc1ccc(/C=C2\Oc3c4c(cc(C)c3C2=O)OCN(CC2CCCO2)C4)cc1OC (stereo unspecified)	14.6	1.0	3.3
Cc1cccc(NS(=O)(=O)c2c(C)nn(C)c2Cl)c1C(=O)O	0.3	-7.9	·
CCn1c(O)c(C=Nc2c(C)nn(C)c2C)c(=O)n(CC)c1=S	-1.6	-5.8	-7.1
CCOC(=O)c1nc2ccccc2nc1N1CCN(C(=O)N2CCOCC2)CC1	51.7*	-5.6	·
CN(C)c1nc(N)nc(CSC23CC4CC(CC(C4)C2)C3)n1	1.0	-12.8	-9.0
COc1cc(/C=C2\SC(=S)N(C(C)C(=O)O)C2=O)ccc1O (stereo unspecified)	81.8*	-9.9	-0.6
CCOC(=O)C1(Cc2cccc(Cl)c2)CCCN(Cc2cccn2-c2ncccn2)C1 (stereo unspecified)	11.6	-3.0	-3.4
CN(Cc1ccc(Br)cc1)C(=O)CCl	0.5	-4.3	41.7*
CCCc1nnc2c(=O)n(-c3cc(C)cc(C)c3)ccn12	11.0	-7.5	-8.2
